An excerpt weighted towards active compounds, which were near 1.3% of everything screened.
GRP78 ERSR act: qHTS for Inducers of the Endoplasmic Reticulum Stress Response (ERSR) in Human Glioma: qHTS | U87-MG GRP78 promoter luciferase reporter, 16 h | 0.02% of 420,000 active | Potency, µM, for inactives: top-dose activation, hits mostly activators; note: potency is the fitted concentration of half-maximal effect; series mostly up to about 76 µM; % of control where 0% means no effect; nearly all actives have a fitted effect of over 35% in size
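Stably transfected U87-MG human glioma cells carrying a GRP78-based luminescent sensor were seeded at 1000 cells/well, pin-dosed with compounds and incubated 16 h. Luciferase reagent was then added, and end-point luminescence was read after 10 min at room temperature.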
TRPML1 blocker: qHTS for Inhibitors of the Human Mucolipin Transient Receptor Potential 1 (TRPML1). Mucolipin-1 (Homo sapiens), Q9GZU1. TRPML1-inducible cells, Ca2+ dye fluorescence, FDSS; hits give low values; inhibition of EC80 agonist-evoked calcium signal. activity change, negative = inhibition, % (concentration not given with the values). 0.02% of 390,000 active. AID 624415, 2012; in the data active = activity change below about -50%; inconclusive = between about -30% and that limit;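 note: stimulus is agonist 54-4 at its EC80 concentration; % is set by controls: 0 for no effect and ±100 for the full control effect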
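Tet-induced TRPML1-DL cells loaded with Ca8 no-wash calcium dye were read kinetically on FDSS. Compound addition was followed by EC80 agonist 54-4 (4 uM final); inhibition was read over 110 s.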
TRPML1 ag: qHTS for Agonists of the Human Mucolipin Transient Receptor Potential 1 (TRPML1) | activation, % (no concentration beside the values) | TRPML1-expressing cells, Ca2+ dye fluorescence, FDSS | AID 624414, 2012 | 0.12% of 410,000 active; in the data active = activation above about 50%; inconclusive = mostly about 30% to 49%; note: 0% is about no effect
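Calcium fluorescence on an FDSS kinetic reader gave the read-out. Tet-induced TRPML1-DL cells were plated overnight, dye-loaded (Ca8 with quencher, 45-90 min, room temperature, dark), then read 110 s after compound addition, and again 110 s after 4uM final 54-4 (EC80).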
ALOX12 inh: Primary qHTS assay for inhibitors of human arachidonate 12S-lipoxygenase (ALOX12): Round 2. Polyunsaturated fatty acid lipoxygenase ALOX12 (Homo sapiens), P18054. purified 12hLO, xylenol orange hydroperoxide absorbance. Potency, µM (top dose mostly 108 µM), inactives show at the top dose activity change, negative = inhibition, usual class: inhibitors. 1.1% of 580,000 active. AID 1671190, 2021; note: potency is the fitted concentration of half-maximal effect; % is set by controls: 0 for no effect and ±100 for the full control effect
Target sequence (P18054 whole entry, looked up): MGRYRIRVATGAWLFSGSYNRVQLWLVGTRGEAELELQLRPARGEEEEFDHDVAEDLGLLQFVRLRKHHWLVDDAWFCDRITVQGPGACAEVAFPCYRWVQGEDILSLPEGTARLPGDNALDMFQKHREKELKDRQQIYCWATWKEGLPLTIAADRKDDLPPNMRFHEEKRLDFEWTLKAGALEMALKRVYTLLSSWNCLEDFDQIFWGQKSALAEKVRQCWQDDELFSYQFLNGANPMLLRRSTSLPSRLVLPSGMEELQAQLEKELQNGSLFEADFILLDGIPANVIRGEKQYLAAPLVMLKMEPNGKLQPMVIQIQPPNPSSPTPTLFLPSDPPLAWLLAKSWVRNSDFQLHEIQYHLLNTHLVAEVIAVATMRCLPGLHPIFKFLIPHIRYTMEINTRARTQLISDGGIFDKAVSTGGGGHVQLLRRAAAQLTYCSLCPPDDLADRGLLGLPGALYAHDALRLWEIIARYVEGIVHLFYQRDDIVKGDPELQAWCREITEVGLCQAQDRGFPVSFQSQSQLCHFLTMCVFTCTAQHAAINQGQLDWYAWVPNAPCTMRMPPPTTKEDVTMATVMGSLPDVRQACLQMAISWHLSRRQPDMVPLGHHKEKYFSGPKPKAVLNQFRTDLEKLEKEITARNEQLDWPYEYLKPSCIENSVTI
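Hydroperoxide product was detected by ferrous iron/xylenol orange as the 573 to 405 nm absorbance ratio. Arachidonic acid at 40 uM (final) was turned over for 30 min at room temperature by 150 nM human 12hLO, pH 7.0 Hepes buffer, after 15 min compound preincubation.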
Vif-APOBEC3G blk: qHTS for Inhibitors of Vif-A3G Interactions: qHTS. HeLa A3G-eYFP + Vif (tagged APOBEC3G with the HIV-1 protein that degrades it), YFP fluorescence, overnight. Potency, µM (titrated, usually from 46.1 µM), without a hit: at the top dose activity, negative = active, usual class: inhibitors. 0.076% of 410,000 active. AID 602310, 2012; note: potency is the fitted concentration of half-maximal effect; % is set by controls: 0 for no effect and ±100 for the full control effect; nearly all actives have a fitted effect of over 60% in size
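HeLa cells stably expressing Vif and C-terminally eYFP-tagged A3G, seeded overnight at 37 deg C, then exposed to compound by pintool overnight at 37 deg C. Rise in yellow fluorescence (Ex 488/Em 500-530, Acumen) marks blocked Vif-driven A3G degradation.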
Vif-APOBEC3F blk: qHTS for Inhibitors of Vif-A3F Interactions: qHTS | HeLa A3F-eYFP + Vif (tagged APOBEC3F with the HIV-1 protein that degrades it), YFP fluorescence increase | Potency, µM (doses to about 46.1 µM), for the others: at the highest dose activity, negative = active | AID 602313, 2012 | 0.2% of 390,000 active; note: potency is the fitted concentration of half-maximal effect; % of control where 0% means no effect; nearly all actives have a fitted effect of over 65% in size
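Fluorescence increase (Ex 488/Em 500-530) after overnight compound treatment at 37 deg C flags inhibition of Vif-driven A3F-eYFP loss in stable HeLa A3F-eYFP/Vif cells seeded overnight beforehand.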
* = called active by the depositor; ? = inconclusive; / = no result shown; ! = repeats disagree. Unless noted, calls come from the whole dose curve; as a rule, active = well fitted curve in the direction sought with a large enough effect; inconclusive = small, poorly fitted or top-dose-only effect, or another doubt; inactive = no such curve, though single readings can be large; an effect the other way counts as inactive or inconclusive.

SMILES	GRP78 ERSR act	TRPML1 blocker	TRPML1 ag	ALOX12 inh	Vif-APOBEC3G blk	Vif-APOBEC3F blk
CC(=O)Nc1ccc(S(=O)(=O)N(C)Cc2ccccc2)cc1	-4.8%	14.0	-0.6	-8.9%	-4.4%	-2.6%
CN(Cc1ccccc1)S(=O)(=O)c1ccc(NC(=S)NC(=O)C(C)(C)C)cc1	-1.9%	0.4	0.4	35.5µM*	-0.7%	0.1%
O[C@H]1C[C@H](c2ccc(Cl)cc2)N(Cc2cccs2)C[C@@H]1n1cc(-c2ccc(F)cc2)nn1	-11.1%	-4.7	-0.3	35.5µM*	-6.9%	-0.1%
O=C(COC(=O)c1ccc(=O)n(Cc2ccccc2)n1)NCC(F)(F)F	/	/	/	-0.4%	/	/
CC(=O)Nc1ccc(NC(=S)NC(=O)c2ccc(Cl)cc2)cc1	/	/	/	5.62µM*	/	/
O=C(CCl)N1c2ccccc2OCC1c1ccccc1 (stereo not drawn)	7.6%	13.2	-0.5	-19.0%	-13.0%	1.8%
S=C(NCCNC(=S)Nc1ccccc1)Nc1ccccc1	-4.3%	26.6	0.3	?	0.0%	-13.2%
O=C(O)c1cc(-c2ccco2)nn1-c1cccc(Cl)c1	-5.6%	-18.5	0.7	35.5µM*	-2.1%	4.6%
S=c1nccc(-c2ccc(Cl)cc2)[nH]1	-0.5%	55.3	-0.3	12.6µM*	0.2%	1.8%
CCOC1CCCc2oc(-c3ccc(OC)cc3)c(C(=O)NCCCCO)c21 (stereo not drawn)	/	/	-0.4	12.6µM*	/	/
COc1cc(C(=O)NNC(=S)NC(=O)c2ccccc2C)cc(OC)c1OC	-0.3%	7.7	12.7	-20.0%	0.9%	-1.8%
COc1cc(OC)c2c(-c3ccccc3)cc(=O)oc2c1C(CC(=O)N1CCCC1)c1ccc2c(c1)OCO2 (stereo not drawn)	-4.0%	16.2	1.5	50.1µM*	0.1%	3.9%
Cc1ccc(NC(=O)N2CC=C(c3c[nH]c4ccccc34)CC2)cc1Cl	-4.5%	5.2	3.7	-15.6%	?	?
Cc1cc(C)n2nc(C(=O)OCC(=O)c3ccccc3Cl)nc2n1	-1.5%	7.1	-0.2	-14.5%	0.5%	0.0%
O=C1/C(=C/c2ccc(N3CCCC3)cc2)NC(=S)N1C1CC1	2.6%	-8.5	50.1*	-7.1%	5.62µM*	11.2µM*
COc1ccc2nc(/C=C/c3cccc(O)c3)sc2c1	/	/	/	6.31µM*	/	/
COc1ccccc1NC(=O)Cn1ccc2c(Cl)cccc21	/	/	/	-2.0%	/	/
Cc1ccc(COc2ccc(CNC(C)C)cc2)cc1	/	/	/	6.7%	/	/
COC(=O)[C@H]1[C@H](CO)[C@H]2Cn3c(ccc(Br)c3=O)[C@H]2N1C(=O)c1ccccn1	/	/	/	0.794µM*	/	/
Cc1ccc(N2C(=O)/C(=C/c3ccco3)SC2=S)cc1	2.5%	-21.3	-0.4	17.8µM*	-0.4%	-5.8%
CN(C)c1ccc(CN2CCC3(CC2)COc2ccccc2C(=O)N3)cc1	/	/	/	39.8µM*	/	/
CSCCC(NC(=O)c1ccc(Cl)cc1)C(=O)OCC(=O)Nc1ccc(C#N)cc1 (stereo not drawn)	-1.6%	20.3	1.2	31.6µM*	1.0%	-10.7%
CC(C)C(=O)Nc1ccccc1Sc1ccccc1	/	/	/	47.4%	/	/
O=C(NC(=S)NCc1ccncc1)c1ccccc1	-3.3%	-2.5	-0.7	-6.9%	0.9%	-6.7%
O=S1(=O)Nc2c(ccc3cccnc23)-c2ccccc21	?	8.3	1.1	/	7.08µM*	-0.9%
SMILES	GRP78 ERSR act	TRPML1 blocker	TRPML1 ag	ALOX12 inh	Vif-APOBEC3G blk	Vif-APOBEC3F blk
COc1cc(C(=O)NC(=S)NNC(=O)[C@H]2C[C@@H]2c2ccccc2)cc(OC)c1OC	1.4%	-7.0	8.6	31.6µM*	1.7%	16.6%
O=C(O)c1ccccc1NS(=O)(=O)c1ccc(N/N=C/c2cccc(O)c2O)c([N+](=O)[O-])c1	-3.9%	26.0	0.2	39.8µM*	-0.9%	1.7%
CS(=O)(=O)c1ccc(OCCOc2cccc(F)c2)cc1	/	/	/	-19.7%	/	/
Cc1ccc(NC(=S)NNc2ccc(C(=O)O)cc2[N+](=O)[O-])cc1C	-4.9%	-3.0	-0.7	1.41µM*	-0.5%	-3.5%
O=C(N[C@@H]1CN(Cc2ccc(F)cc2)C[C@H]1CO)c1ccccc1	/	/	/	12.6µM*	/	/
COCCSc1ccccc1C(=O)Nc1nccs1	-3.3%	3.7	0.6	14.1µM*	1.1%	-6.8%
CC(NC(=O)c1ccc(S(=O)(=O)N(C)C)cc1)c1cc2ccccc2o1 (stereo not drawn)	/	/	/	17.5%	/	/
C/C(=N\Nc1ccc(Cl)c(C(=O)O)c1)c1ccc(Br)s1	8.3%	-2.1	-0.1	?	-1.4%	-0.7%
O=C(NCCC(c1ccccc1)c1ccccc1)NNc1ccccn1	/	/	/	22.4µM*	/	/
CN(C)/C=C1\C=Cc2ccccc21	-2.4%	/	-0.4	/	-2.8%	/
O=C(c1ccccc1)c1cc(Cl)ccc1N1C(=O)C=CC1=O	-14.3%	-14.6	0.5	7.94µM*	?	-8.8%
COc1ccc(-n2c(COc3ccc(C)cc3)n[nH]c2=S)cc1	-3.2%	0.9	-0.5	?	-2.2%	-3.1%
COc1ccc(C(=O)COC(=O)CCc2ccc(-c3ccccc3)o2)cc1	/	/	/	7.94µM*	/	/
O=C(/C=C/c1ccc(Br)cc1)c1cc2ccccc2oc1=O	/	/	/	11.3%	/	/
CCC(C(=O)Nc1ccccc1OC)n1cnc2c1c(=O)n(C)c(=O)n2C (stereo not drawn)	/	/	/	11.6%	/	/
C[N+](C)(C)CCC(=O)N1C/C(=C/c2ccccc2)C(=O)/C(=C\c2ccccc2)C1	-14.0%	-19.8	0.4	-17.1%	7.94µM*	?
Cc1cc(C)c(NC(=S)NCCCSC2CCCCC2)c(C)c1	-6.5%	16.0	3.1	25.1µM*	-0.5%	1.9%
Cc1ccc(/C=C/C(=O)c2ccc(C)cc2)cc1	5.9%	7.2	1.8	-5.7%	-1.4%	-5.3%
CC(=O)c1c(C)oc2c(Br)cc(NS(=O)(=O)c3ccc(Cl)c(C)c3)cc12	/	/	/	6.0%	/	/
O=C(C1=C(O)C(=O)N(CC2CCCO2)C1c1cccc(Cl)c1)c1ccco1 (stereo not drawn)	5.4%	-8.6	2.7	28.2µM*	-0.2%	-2.8%
COC(=O)c1[nH]c2c(c1C(=O)OC)CCc1ccccc1-2	2.1%	-6.2	-1.6	-6.9%	-9.8%	8.91µM*
CCCc1ccc(C(=O)N(CC#N)C2CC2)cc1	/	/	/	-4.6%	/	/
Clc1ccc(CN2CC[C@H](c3nc4cc(Cl)ccc4o3)C2)cc1	/	/	/	22.4µM*	/	/
COc1ccc(-c2ccc(CCC(=O)O)o2)cc1	-10.9%	11.2	-0.1	?	-1.5%	?
Clc1ccc(CNC2CCCC2)c(Cl)c1	-1.3%	-4.5	-0.1	-1.5%	-0.7%	-10.3%
Cc1ccc(NC(=O)c2c(C)nc3sc(C(=O)NC4CCCC4)c(N)c3c2-c2ccco2)c(C)c1	4.6%	16.0	1.7	-28.3%	-1.7%	2.82µM*

Bioassay records from PubChem.
